Molecules are shown by their SMILES. Hit rate of the full screen: of about 190,000 compounds, about 1,300 (0.68%) were called active. No stated cut-off is given here; in the data, active means inhibition above about 50%; inactive means the rest. This excerpt belongs to a sample that is enriched for actives.

For the assay, the target named is Mannose-6-phosphate isomerase (Homo sapiens) (UniProt P34949). Put plainly: human PMI inhibitors, high substrate, primary screen, biochemical, fluorescence intensity, high mannose 6-phosphate (AID 1220). Conditions: recombinant PMI enzyme, coupled fluorescence intensity; at 20 µM; hits give high values.
Sequence of Mannose-6-phosphate isomerase (Homo sapiens) (P34949 whole entry, looked up): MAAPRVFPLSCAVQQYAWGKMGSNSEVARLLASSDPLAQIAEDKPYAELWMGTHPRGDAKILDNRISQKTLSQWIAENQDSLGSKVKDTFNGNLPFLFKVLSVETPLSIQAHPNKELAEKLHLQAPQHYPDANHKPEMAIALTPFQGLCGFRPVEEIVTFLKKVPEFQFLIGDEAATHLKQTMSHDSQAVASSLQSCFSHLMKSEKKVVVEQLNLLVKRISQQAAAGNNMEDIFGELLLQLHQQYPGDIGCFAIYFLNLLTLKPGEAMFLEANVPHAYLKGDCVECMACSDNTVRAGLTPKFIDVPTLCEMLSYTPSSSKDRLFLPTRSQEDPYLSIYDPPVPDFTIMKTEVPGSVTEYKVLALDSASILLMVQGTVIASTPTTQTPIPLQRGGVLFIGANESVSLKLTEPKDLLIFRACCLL
On to `C=CCOc1c(Cl)cc(CNc2ccc3[nH]c(=O)[nH]c3c2)cc1OC`, for which the inhibition is 35% (inactive). To `CCCS(=O)(=O)c1ccc(COC(=O)c2ccc(NC(C)=O)cc2)cc1` belongs -0.1% (inactive); to `O=C(NCc1cccs1)N[C@@H](Cc1ccccc1)C(=O)O`, -2.3% (inactive). In the case of `CC(C)CN(Cc1c(O)ccc2ccccc12)CC(C)C` it was 68.8% (active).

As to `O=C(NC12CC3CC(CC(C3)C1)C2)c1cc2nc(-c3ccco3)cc(C(F)(F)F)n2n1`, the inhibition was 7.3% (inactive). In the case of `C=CCn1c(SCC(=O)Nc2ccc3c(c2)OCO3)nnc1-c1ccccc1` it was 25.6% (inactive); in that of `COc1ccc(NC(=S)N2CCC(C(O)(c3ccccc3)c3ccccc3)CC2)cc1`, 7% (inactive). To `O=C(CCOc1ccccc1)Nc1cccc([N+](=O)[O-])c1` belongs -0.7% (inactive); to `CCn1cc([N+](=O)[O-])c(C(=O)NCc2ccc(Cl)cc2)n1`, -5% (inactive). For `CCC(C)(C(=O)NC1CCCC1)N(Cc1cccs1)C(C)=O` (stereo unspecified), the inhibition was 0.2% (inactive). For the compound `Cc1ccc2cccc(OCC(=O)Nc3ccc4c(c3)OCO4)c2n1`, the inhibition is 15.2% (inactive).

`CN(C)CC/C=C1/c2ccccc2Sc2c(O)cc(Cl)cc21`: the inhibition is 50% (active). To `COc1ccc(CN2CCc3cc(OC)c(OC)cc3C2)cc1O` belongs 4.1% (inactive). In the case of `CCOC(=O)N1CCC(NC(=O)C2CCCN(c3nc4ccccc4o3)C2)CC1` (stereo unspecified) it was 3.2% (inactive). In the case of `CCOC(=O)Cc1c(C)c2c(O)cc(O)cc2oc1=O` it was 33.5% (inactive); in that of `C=CCn1c(NC(=O)c2ccco2)c(S(=O)(=O)c2ccccc2)c2nc3ccccc3nc21`, 34.3% (inactive); in that of `COC(=O)C1=C(C)NC(C)=C(C(=O)OC)C1c1ccc(-c2cc(Cl)ccc2Cl)o1`, -1.9% (inactive).

With `CCOC(=O)N1CCN(C(=S)Nc2cccc(C)c2C)CC1`, the inhibition is 8.4% (inactive). To `O=C(C/C=N/OCc1ccc(F)cc1Cl)c1cnc(-c2ccccc2)s1` belongs -2.1% (inactive); to `N#CC1=C(N)SC2(CCCCC2)SC1c1ccccc1` (stereo unspecified), -5.5% (inactive). As for `O=C1CCC(/C=C/c2ccccc2)=NN1Cc1ccc(F)cc1`, the inhibition was -0.5% (inactive). To `Cc1ccc(O)c(NC(=O)c2noc3c2CCc2ccccc2-3)c1` belongs 13% (inactive); to `CCC(=O)Nc1c(C#N)c2nc3ccccc3nc2n1-c1ccccc1C`, 24.5% (inactive); to `Cc1nc2c3cc(F)ccc3n(Cc3ccc(F)cc3)c2s1`, 53.2% (active).

In the case of `COc1ccc(Cn2c(N)c(C#N)c3nc4ccccc4nc32)cc1`, the inhibition was 15.1% (inactive). In the case of `CCn1nnnc1-c1ccc(OC)c(S(=O)(=O)Nc2ccc(C)c(C)c2)c1` it was -3.8% (inactive); in that of `Cc1ccc(-c2nc(C3CCCN(S(=O)(=O)c4ccc(C)cc4)C3)no2)cc1` (stereo unspecified), 5.6% (inactive); in that of `CN(c1ccc(OCC(=O)OCC(=O)NC2CCCC2)cc1)S(=O)(=O)c1ccc2ccccc2c1`, 23.5% (inactive). In the case of `C=CCOc1c(Br)cc(CNc2ccc(NC(=O)C(C)C)cc2)cc1OCC` it was 22.7% (inactive).

Consider `Cc1ccc(C(=O)NNC(=O)c2cccc(S(=O)(=O)N3CCN(c4ccccc4)CC3)c2)cc1`, for which the inhibition was 5.6% (inactive).

For `Cc1cc(NC(=O)CN2C(=O)/C(=C/c3cccc(Br)c3)SC2=S)no1`, the inhibition is -9.8% (inactive). To `Cc1ccc(N2CCN(C(=O)c3cc(C(=O)c4ccccc4C)c[nH]3)CC2)c(C)c1` belongs 16.7% (inactive). In the case of `O=c1cc(N2CCOCC2)c2ccccc2o1` it was 4.1% (inactive); in that of `C=CCOn1c(C)c(C(C)=O)c2c3nonc3ccc21`, 49.2% (inactive); in that of `Cc1cccc(-n2[nH]c3c4c(ccc3c2=O)C(=O)c2ccccc2C4=O)c1`, 26.4% (inactive).

Take `COc1ccccc1CNc1nc2nc3c(c(=O)n2[nH]1)CCC3`: the inhibition was 4.2% (inactive). `Cc1cc(C(=O)Nc2ccccc2C#N)n(-c2ccccc2)n1`: the inhibition is 1.2% (inactive). In the case of `O=c1[nH]c(SCC2CCCCO2)nc2ccccc12` (stereo unspecified) it was -2.3% (inactive); in that of `Cc1nn(-c2ccc(F)cc2F)c2c1-c1nc(N3CCCC3)ncc1CC2`, 38.1% (inactive). To `CC1CC(C)CN(CC(=O)NC(c2ccccc2)c2ccccc2)C1` (stereo unspecified) belongs -6.3% (inactive); to `COc1cc(CNc2ccc(N3CCCC3)cc2)ccc1OCc1ccccc1`, 71.5% (active). To `O=C(O)C1CCC(=O)N1Cc1ccc(F)cc1` (stereo unspecified) belongs -3.6% (inactive); to `CNS(=O)(=O)c1ccc(NC(=S)Nc2ccc3c(c2)OCO3)cc1`, 55.7% (active); to `N#C/C(=C\c1cn(CCOc2ccccc2)c2ccccc12)C(=O)NCc1ccco1`, -1.2% (inactive).

Turning to `COc1ccc(CC(=O)NC(=S)Nc2ccc(S(N)(=O)=O)cc2)cc1`, the inhibition was -5.8% (inactive). For the compound `CC(C)COc1ccc(S(=O)(=O)n2cc(F)c(=O)[nH]c2=O)cc1`, the inhibition is 50.5% (active).

With `CCOC(=O)c1c(-c2ccncc2)csc1N`, the inhibition was 23.1% (inactive). To `COc1cc(C2C(C#N)=C(C)NC3=C2C(=O)CC(C)(C)C3)ccc1OCCO` (stereo unspecified) belongs 5.4% (inactive); to `CCOc1cc(/C=C2/C(=O)N(c3ccccc3)N=C2C)ccc1OC(=O)c1ccco1`, 43.2% (inactive). In the case of `CC(C)=CCN1CCN(Cc2cnc(N3CCOCC3)s2)CC1CCO` (stereo unspecified) it was -6.5% (inactive); in that of `NC(=O)NC(=O)CC1S/C(=N/N=C/c2ccccc2)NC1=O` (stereo unspecified), -2% (inactive). For `O=C(CN1C(=O)C2C3CCC(C3)C2C1=O)NCc1ccco1` (stereo unspecified), the inhibition was 6.5% (inactive).

As for `COc1cccc2c(=O)c(SC(F)(F)C(F)C(F)(F)F)c(C)[nH]c12` (stereo unspecified), the inhibition was 6.8% (inactive). To `O=[N+]([O-])c1ccc(Oc2ccc(F)cc2)c2ccncc12` belongs 17.6% (inactive); to `O=C(N/N=C\c1ccc(-c2ccccc2[N+](=O)[O-])o1)C1COc2ccccc2O1` (stereo unspecified), 55.3% (active); to `CCOC(=O)c1c(NCC2CCCO2)c2ccccc2[nH]c1=O` (stereo unspecified), -10.2% (inactive). To `O=C1S/C(=C/c2ccc(N3CCOCC3)o2)C(=O)N1Cc1c(F)cccc1Cl` belongs 5.6% (inactive); to `CN(C)c1ccc2c(=O)[nH][nH]c(=O)c2c1`, 24.5% (inactive); to `CN=c1scc(-c2cccs2)n1/N=C/c1ccc(O)c(O)c1O`, 34.6% (inactive). As for `O=C1OCC(CO)(CO)N=C1NNc1cc(Cl)ccc1Cl`, the inhibition was -81.3% (inactive).

On to `CC1=CC(C)(C)Nc2ccc(OC(=O)C(C)N3C(=O)c4ccccc4C3=O)cc21` (stereo unspecified), for which the inhibition was 24.3% (inactive).

As for `COc1ccc(OCC(=O)NC(CC(=O)O)c2ccc(OC)c(OC)c2)cc1` (stereo unspecified), the inhibition is -11.4% (inactive). To `CCCN1C(=O)C(Cc2nc3ccccc3c(=O)n2-c2ccccc2)c2ccccc21` (stereo unspecified) belongs 8.6% (inactive); to `Cn1c(C(=O)O)cnc1Sc1ncc(C(F)(F)F)cc1Cl`, -17.5% (inactive). In the case of `COc1ccc(S(=O)(=O)/N=C2/C=CC(=O)C(C)=C2C)cc1` it was 43.8% (inactive); in that of `O=C(O)CCCN1C(=O)/C(=C\c2ccco2)SC1=S`, 60.3% (active). `C=CCSc1nnc(-c2ccc([N+](=O)[O-])cc2)o1`: the inhibition was -2.9% (inactive). With `O=C(N/N=C/c1ccc(Br)o1)c1ccc2c(c1)OCCO2`, the inhibition was 0% (inactive). As for `CNc1nc(C)c(C(=O)OCC(=O)OC)s1`, the inhibition was -0.1% (inactive). To `CCOC(=O)c1cc2c(C)n(-c3ccc(N(C)C)cc3)c(C)c2cc(C(=O)OCC)c1=O` belongs 37.3% (inactive); to `Cc1cc2nccc(-c3ccccn3)n2n1`, -0.9% (inactive); to `Nc1ncc2c(n1)-c1ccccc1CC2`, 32.5% (inactive). To `O=C(c1cc(-c2ccco2)on1)N1CCN(c2ccccc2)CC1` belongs 53.3% (active); to `c1cncc(CSc2ccc(-c3cccnc3)nn2)c1`, -3.2% (inactive); to `COc1ccc(NC(=O)CSc2ncnc3c2cnn3Cc2ccccc2)cc1`, 8.2% (inactive). In the case of `COCCn1c(=O)[nH]c2cc(C(=O)NCCCN3CCN(c4ccc(F)cc4)CC3)ccc2c1=O` it was -12.2% (inactive); in that of `COc1ccc(NC(=O)/C(=C\c2cc(OC)c(OC)cc2[N+](=O)[O-])NC(=O)c2ccccc2)cc1`, 15.2% (inactive); in that of `N#Cc1c(N)n(CCNC(=O)c2ccccc2)c2nc3ccccc3nc12`, 24.7% (inactive). As to `O=S(=O)(Nc1cccc2[nH]ncc12)c1cccs1`, the inhibition is 5.1% (inactive). Regarding `CCOC(=O)/C(C#N)=C1/C(=O)N(Cc2ccccc2)c2ccccc21`, the inhibition is 66.7% (active). To `CC(=O)Nc1ccc(NS(=O)(=O)c2cc(C)sc2C)cc1` belongs 61.6% (active); to `COC(C(=O)Nc1ccc(F)cc1F)c1ccccc1` (stereo unspecified), 0.3% (inactive). To `C=CCN(C(=O)CCC(=O)Nc1cc(C)on1)C(C(=O)NC1CCCC1)c1cccnc1` (stereo unspecified) belongs 12.1% (inactive); to `COc1cccc(C2=NOC(C(=O)NC3CCCCC3)C2)c1` (stereo unspecified), 53.2% (active). As for `Cc1ccc(C)n1-c1cc(S(=O)(=O)N2CCOCC2)ccc1N1CCCC1`, the inhibition was 17% (inactive).

Take `CCOC(=O)CSc1nc(C)c2cc(C)c(C)cc2n1`: the inhibition was 1.6% (inactive). As to `O=C(Nc1cccc2ncccc12)c1ccc(-c2ccc(Br)cc2)o1`, the inhibition is 40.4% (inactive).

For `CC(=O)N1N=C(c2cccc([N+](=O)[O-])c2)OC1c1cccc(Br)c1` (stereo unspecified), the inhibition is 4.5% (inactive). To `CCOC(=O)CNC(=O)C1(c2ccccc2)CCCC1` belongs 3.8% (inactive); to `CCOC(=O)c1ccccc1NC1OC(=O)c2ccccc21` (stereo unspecified), 6.8% (inactive). In the case of `Cc1ccccc1NC(=O)c1oc(=O)c2ccccc2c1-c1ccccc1` it was -3.9% (inactive). In the case of `Cc1ccc(Cc2cnc(NC(=O)/C(C#N)=C/c3ccc(-c4ccccc4[N+](=O)[O-])o3)s2)cc1` it was 30.3% (inactive); in that of `N#CC1=C2SCN(Cc3ccccc3)CN2C(=O)CC1c1cccs1` (stereo unspecified), 67.2% (active). As for `O=C1CNC(=O)/C1=C\c1ccc(O)cc1`, the inhibition is -3.7% (inactive). Consider `O=C1N/C(=C/c2ccc(N3CCOCC3)o2)C(=O)N1c1ccccc1`, for which the inhibition was 9% (inactive).

As to `CCN(CC)C(=O)c1ccc2c(c1[N+](=O)[O-])C(=O)c1ccccc1C2=O`, the inhibition was 29.5% (inactive).

For the origin of these results see PubChem BioAssay AID1220 (Sanford-Burnham Center for Chemical Genomics, 2008).
